Hits are enriched below; roughly 11% of the tested compounds scored in any of these assays.
HPGD block: HPGD (human) dehydrogenase inhibition | P15428 | purified HPGD, NADH fluorescence kinetic, PGE2 substrate | Potency, µM, usual class: inhibitors | 4.3% of 150,000 active
Target sequence (P15428 whole entry, looked up): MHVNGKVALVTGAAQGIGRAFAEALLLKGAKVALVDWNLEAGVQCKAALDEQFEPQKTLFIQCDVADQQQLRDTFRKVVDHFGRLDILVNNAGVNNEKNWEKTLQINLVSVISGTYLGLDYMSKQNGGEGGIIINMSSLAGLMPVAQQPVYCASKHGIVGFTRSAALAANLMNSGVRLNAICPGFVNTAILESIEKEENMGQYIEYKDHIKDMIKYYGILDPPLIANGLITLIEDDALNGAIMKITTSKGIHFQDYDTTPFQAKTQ
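NADH formation kinetics: reaction with 30 uM PGE2 and 1 mM NAD+ (final), 20 nM enzyme, Tris-HCl pH 8 with Tween 20, after 15 min compound preincubation at room temperature. Fluorescence change, last versus first of five reads.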
PNC inhibitor: blocks assembly of the perinucleolar compartment; PC3M PTB-GFP, PNC prevalence imaging, 16 h; active compounds read low; activity change (PNC), negative = inhibition, % at 10 µM; 3.1% of 140,000 active; AID 2417;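 active = readout at or below -70, meaning at least 70% loss of cells showing the perinucleolar compartment, a nuclear body marking cancer cells; inconclusive = readout between -30 and a set limit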
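Compounds are pinned in duplicate onto adhered PC3M cells stably expressing GFP-tagged PTB and incubated 16 h at 37 C. Cells are then fixed, nuclei stained with Hoechst, and PNC-positive cells counted.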
ALDH1A1 block: ALDH1A1 (human) enzyme inhibition; Potency, µM (doses to about 75.3 µM), actives largely listed as inhibitors; 7.3% of 220,000 active; AID 1030; Purified ALDH1A1, NADH fluorescence, propionaldehyde substrate
RGS12 GoLoco inh: blocks human Gai1 binding to RGS12 GoLoco peptide, red readout; Potency, µM (top dose mostly 61.6 µM), actives largely listed as inhibitors; Gai1:RGS12 GoLoco peptide FP, rhodamine, 10 min; AID 880; P63096; 0.44% of 230,000 active; active = well fitted inhibition curve with a large enough effect, not every such curve was filed as active; inactive = no such curve, though single readings can be large or run the other way; also: nearly all actives have a fitted effect of over 30% in size
Target sequence (P63096 whole entry, looked up): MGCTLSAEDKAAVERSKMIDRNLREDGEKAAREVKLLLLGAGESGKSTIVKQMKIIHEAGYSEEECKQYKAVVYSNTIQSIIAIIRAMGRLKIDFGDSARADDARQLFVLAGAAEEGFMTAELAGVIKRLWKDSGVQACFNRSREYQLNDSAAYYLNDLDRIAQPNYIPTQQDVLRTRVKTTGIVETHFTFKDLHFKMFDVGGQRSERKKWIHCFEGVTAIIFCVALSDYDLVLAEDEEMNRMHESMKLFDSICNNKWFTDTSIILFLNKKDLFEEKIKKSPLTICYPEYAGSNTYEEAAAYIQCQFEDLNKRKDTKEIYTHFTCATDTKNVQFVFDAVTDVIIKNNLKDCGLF
HTT aggregate: inhibitors of mutant huntingtin aggregate formation in PC12 cells; PC12 HttQ103-GFP aggregates, Acumen cytometry, 40 h; Potency, µM (top dose mostly 46.1 µM), hits mostly inhibitors; 1.1% of 220,000 active; active = well fitted curve in the direction sought with a large enough effect; inconclusive = small, poorly fitted or top-dose-only effect, or another doubt; inactive = no such curve, though single readings can be large; an effect the other way counts as inactive or inconclusive; also: nearly all actives have a fitted effect of over 60% in size
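Quantitative HTS on tebufenozide-induced (100 nM) PC12 cells stably expressing polyQ103 Huntingtin exon 1–GFP. Reduction of bright GFP aggregates, detected by laser scanning cytometry after lysis, identified actives across the titration.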
HTT cytoprotect: Huntington cell model cytoprotection by ATP luminescence; PC12 HTT-Q103 induced, cytoprotection, ATP luminescence, 40 h; Potency, µM (top dose mostly 56.4 µM), usual class: activators; 0.14% of 230,000 active; AID 1471; active = well fitted curve in the direction sought with a large enough effect; inconclusive = small, poorly fitted or top-dose-only effect, or another doubt; inactive = no such curve, though single readings can be large; an effect the other way counts as inactive or inconclusive; also: nearly all actives have a fitted effect of over 45% in size
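Compounds added alongside 100 nM tebufenozide, which induces toxic Q103 huntingtin exon 1-GFP in stable PC12 cells; surviving cells quantified by luminescent ATP measurement. Medium: phenol red-free DMEM, 5% equine and 5% calf serum.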
Numbers stand for hits; - = inactive; ? = inconclusive; . = no result given; [ ] = remark or other dose. Unless noted, calls follow the shape of the dose curve; as a rule, active = well fitted inhibition curve with a large enough effect (not every such curve was filed as active); inconclusive = small, poorly fitted or top-dose-only effect, or another doubt; inactive = no such curve, though single readings can be large or run the other way.

SMILES	HPGD block	PNC inhibitor	ALDH1A1 block	RGS12 GoLoco inh	HTT aggregate	HTT cytoprotect
CCOC(=O)COc1ccc(S(=O)(=O)c2ccc(OCC(=O)OCC)cc2)cc1	-	-	-	-	-	-
COc1c(OC)c2occc2c2oc(=O)ccc12	-	.	?	-	.	-
O=C1/C(=C\c2ccco2)SC(=S)N1c1ccc(O)cc1	-	-	?	-	-	.
CCC(C(=O)c1ccc2ncccc2c1)c1ccccc1 (stereo not given)	-	-	-	-	-	-[10 µM]
Cc1nn(CC(=O)Nc2ccc3c(c2)nc2n3CCN(C3CCCCC3)C2)c(=O)c2ccccc12	.	.	?	-	-[9.22 µM]	-[10 µM]
CC(NC(=O)CSc1nc2sc3c(c2c(=O)n1-c1ccccc1)CCCC3)c1ccccc1 (stereo not given)	-	?	?	-	?	-[10 µM]
c1ccc(N2CCN(c3ncnc4sc5c(c34)CCC5)CC2)cc1	-	-	?	-	11µM	-
O=C(N/N=C/c1ccc(O)cc1)c1nc(-c2ccccc2)n(-c2ccccc2)n1	-	-100	-	-	-	.
Cc1onc(-c2ccc(Cl)cc2Cl)c1-c1csc(N/N=C/c2ccccc2)n1	.	.	-	-	-[9.22 µM]	-[10 µM]
O=C(Cc1ccccc1)NNC(=S)Nc1ccc(Cl)cc1	-	-	25.1µM	-	-	.
CCCC(=Nc1ccc(N)cc1)C1=C(O)C(C(=O)OC)C(C)(C)CC1=O (stereo not given)	-	-	?	14.1µM	-	-
COc1cc(/C=C2/S/C(=N/S(=O)(=O)Cc3ccccc3)NC2=O)c([N+](=O)[O-])cc1OC	.	.	.	25µM	-[9.22 µM]	-[10 µM]
O=C(NNC(=S)Nc1ccccc1)c1cccc(Br)c1	-	-	20µM	-	-[9.22 µM]	-
O=C(CCN1CCCCC1)c1csc2ccccc12	-	.	0.141µM	-[14.2 µM]	.	-[10 µM]
COc1ccc2c(=O)c3c(=O)n(-c4ccc(C)cc4)c(-c4ccccc4)nc3oc2c1	.	.	.	-	-[9.22 µM]	-[10 µM]
CCN1C(c2ccc(F)cc2)=CS/C1=C(\C#N)c1nnc2n1-c1ccccc1SC2	?	-	13µM	-	-	-
CC(C)OC(=O)CSc1nnc(-c2ccc(C(C)(C)C)cc2)n1N	17.8µM	-	17.8µM	-	-	-[10 µM]
COc1ccc(-c2onc3ccc(Cl)cc23)cc1	?	-	20µM	-	-	-
COC(=O)N1C2CC(=O)O[C@@H]3c4cc5c(cc4[C@]1(C)[C@@]3(Br)c1ccccc12)OCO5	?	.	?	-[14.2 µM]	.	-[10 µM]
C=CCN1C(c2ccccc2)=CS/C1=C(/C#N)c1nnc(N2CCOCC2)n1-c1ccccc1	-	-	5.6µM	-	-	-[10 µM]
O=C(Nc1ccccc1OC(=O)c1ccc(Cl)cc1)c1ccc(Cl)cc1	-	-94	-	-	-	?
Cc1ccc(O)c(NC(=O)CCCC(=O)O)c1	-	-101	-	-	-	-
NC(=O)NC(N)=O	-	.	-	-	.	-
CCOc1ccc(C(=O)CC(Sc2ccc(C)cc2)C(=O)O)cc1 (stereo not given)	.	.	1.6µM	-	?	-[10 µM]
COC(=O)c1ccccc1NC(=O)C1CC=CCC1C(=O)O (stereo not given)	-	-	-	-	-	-[10 µM]
SMILES	HPGD block	PNC inhibitor	ALDH1A1 block	RGS12 GoLoco inh	HTT aggregate	HTT cytoprotect
CCOC(=O)C1C(=O)C=C(c2cccs2)CC1c1ccccc1 (stereo not given)	-	-	?	-	?	-[10 µM]
COc1cc(C(=O)N/N=C/C2CC=CCC2)cc(OC)c1OC (stereo not given)	-	-	11µM	-	-	-[10 µM]
CC(=O)c1c(O)c2ccccc2n(C(C)C)c1=O	.	.	-	-	13µM	-
COc1ccc(OCCSc2nnc(C)n2-c2ccccc2)cc1	-	?	-	-	-	-[1.9 µM]
Cc1[nH]c2ccccc2c1/C=C/c1cc[n+](C)cc1	-	-	?	2.82µM	?	-
CCOC(=O)c1c(N)nn(C(=O)CC)c1-c1ccccc1	-	-100	-	-	?	-
Cc1ccc(N2C(=O)CC(Sc3nc(-c4ccccc4)c4cc(Cl)ccc4n3)C2=O)c(C)c1 (stereo not given)	?	-	-	-	-	-[10 µM]
CN(C)S(=O)(=O)c1cccc(NC(=O)c2cc(-c3cccs3)nn2-c2ccccc2)c1	?	-	22.4µM	-	-	-[0.074 µM]
O=C(O)c1[nH]c2c([N+](=O)[O-])cc([N+](=O)[O-])cc2c1C(=O)O	-	.	-[13.5 µM]	-[14.2 µM]	.	-[10 µM]
O=C(O)c1ccc2c(c1)C(=O)N(Cc1ccccc1)C2=O	14µM	-	-	-	-	-[1.9 µM]
COCCn1c(=O)c(C)nc2cnc(N3CCNCC3)nc21	?	.	?	-	.	-
Cc1ccc(-c2cc(C(F)(F)F)n3ncc(C(=O)N4CCN(C)CC4)c3n2)cc1	?	-100	?	-	?	-[10 µM]
CN(Cc1cnccn1)Cc1c(C(=O)N2CCc3ccccc3C2)nc2ccc(Cl)cn12	.	.	18µM	-	-[9.22 µM]	-[10 µM]
COc1ccc(CCCc2n[nH]c(=S)n2C)cc1C	.	.	-	-	?	-
CC1(C)NC(=O)N(CCCCOc2cccc(C(F)(F)F)c2)C1=O	-	?	-	-	?	-
CCn1c(C)[n+](CC)c2ccc(S(=O)(=O)NC)cc21	.	.	-	-	-[9.22 µM]	-[10 µM]
CCCCn1c(SC(C)C(=O)c2ccc(OC)cc2)nc2cc(S(N)(=O)=O)ccc21 (stereo not given)	-	-	-	-	-	-
CCN1CCC(NC(=O)Nc2cccc(C(F)(F)F)c2)CC1	.	.	-	-	-	-
O=C(Cn1c2[n+](c3ccc(C(F)(F)F)cc31)CCCCC2)Nc1ccccc1	-	-	-	3.2µM	-	-[10 µM]
C[C@@H]1CCCC(CC(=O)O)(CC(=O)O)C1	-	.	-[13.5 µM]	-[14.2 µM]	.	-[10 µM]
O=c1[nH]c2ccccc2n1CCCSCCCn1c(=O)[nH]c2ccccc21	?	?	?	-	11µM	-[0.074 µM]
